For part of these data: Potency and affinity values are given separately. Calls of active or inactive are those of the source. Unless noted, no rule for the calls is given here.

Assay [1] can be described thus: Cy5 fluorescence interference with SSB-bound oligo, artefact control for HCV NS3 helicase inhibitor project, biochemical, NIH Clinical Collection, E. coli SSB (AID 743268).
Assay [2] concerns Hepatitis C virus NS3 helicase. Kind of assay: HCV NS3 helicase inhibitors, primary screen, biochemical, fluorescence polarization, NIH Clinical Collection (AID 743270). Conditions: NS3 helicase binding to Cy5-dT15 DNA, stronger effect = higher value, concentration not given here.
The nature of assay [3]: modulation of C. elegans fzo-1 (AID 1259413).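 Also: fzo-1 mutant C. elegans worms in liquid wells.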 The settings on record: C. elegans fzo-1 modulator screen, mean read-out; stronger effect = higher value.
The next assay concerns F380Y. The assay can be described thus: modulators of BK channel variants, profiling panel, selectivity assay, cell-based, U2OS BacMam, thallium flux, beta subunits (AID 1259406;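 active = thallium flux through the channel raised or lowered by more than 3 SD from vehicle-only wells, actives on both sides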;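 also: initial slope of Thallos dye fluorescence rise after thallium is added; log ratio against the mean of 0.3% DMSO vehicle wells on the same plate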). Conditions: at 30 µM.
The next assay relates to F380Y/beta2Delta. The assay is described as above. Conditions: at 30 µM.
In the next assay the test system is R275C. Described as above. The settings on record: at 30 µM.
In a further assay the test system is R275C/beta1. The description is as above. Conditions: at 30 µM.
In a further assay the test system is R275C/beta2Delta. The description is as above. Conditions: at 30 µM.
Assay [4] in a line: circadian clock period modulators, cell-based, LOPAC library, luminescence reporter (AID 2774).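 Also: values are relative to mean of DMSO wells on each plate.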 Conditions: circadian reporter cells, at 7 µM, actives lie on both sides.
The nature of assay [5]: hESC survival regulators, cell-based (AID 493140).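 Also: cells exposed to compounds for four days before counting.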 The settings on record: human embryonic stem cell survival screen; stronger effect = higher value.
In assay [6] the test system is Hepatitis C virus NS3 helicase. Kind of assay: HCV NS3 helicase inhibitors, primary screen, biochemical, fluorescence polarization, LOPAC1280 library (AID 687035; in the data active = inhibition above about 37%). The settings on record: Purified HCV NS3 helicase, Cy5-dT15 ssDNA binding fluorescence polarization; stronger effect = higher value; concentration not given here. A general note: Polarisation of emitted light reports the rotation of a fluorescent probe.

Assay [7] can be described thus: Cy5 fluorescence quenching or enhancement artefacts, artefact control for HCV NS3 helicase inhibitor project, biochemical, LOPAC1280 (AID 687037). Conditions: Cy5-DNA-NS3h complex fluorescence interference counterscreen. In general terms: A counterscreen serves to expose hits that act by an unwanted route or on another target.
Assay [8] relates to Aerobactin synthetase IucA (Klebsiella pneumoniae, hypervirulent). The assay can be described thus: IucA enzyme inhibition, biochemical, LOPAC library, absorbance readout (AID 1346212).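 Also: 100% = no compound wells and 0% = no enzyme wells.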 Conditions: IucA enzyme assay, absorbance (OD) readout; stronger effect = lower value;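 tested at 8 µM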.
Assay [9] in a line: phospholipid biosynthesis inhibitors in animal cells, primary screen, cell-based, LOPAC library, screen 4 (AID 1347384). The settings on record: phospholipid biosynthesis inhibition screen, at 10 µM.
Assay [10] in a line: polyglutamine-triggered caspase-3 activation inhibitors, cell-based (AID 1583). Conditions: polyglutamine-induced caspase-3 activation, cell assay; stronger effect = higher value;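 tested at 10 µM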.
The nature of assay [11]: rescue of polyQ-huntingtin neuronal dysfunction in worms, whole organism, C. elegans mechanosensory neurons, N-terminal huntingtin (AID 1599). Conditions: touch response, stronger effect = higher value.
Assay [12] is described as follows: enhancers of glutamate uptake in motor neurons, MN-1 cell line (AID 1612).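 Also: tested at 1 µM final; 0% = mean of DMSO vehicle wells on each plate; positive means more glutamate uptake than control and negative means less.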 The settings on record: MN-1 motor neuron cells, stronger effect = higher value.
Assay [13] in a line: reducers of polyQ inclusions in PC12 cells, cell-based, NGF-treated PC12, GFPQ80 (AID 1614).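 Also: lower means fewer inclusions and 0 means no inclusions at all.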 The settings on record: PC12 NGF-treated GFP-polyQ80 inclusion reduction.
Assay [14] can be described thus: suppressors of polyglutamine aggregation in yeast, 75Q-TubH (AID 1616). The settings on record: S. cerevisiae 75Q-TubH polyglutamine aggregation suppression; stronger effect = higher value.

`COc1cc(N)c(Cl)cc1C(=O)NC1CN2CCC1CC2` (stereo not given): the fluorescence ratio in assay [1] is 0.94 (inactive). Besides, the inhibition (commonly the drop in the measured response relative to a control, in per cent) in [2] was -2.77% (inactive). Also, the mean signal in assay [3] was 253 (inactive).
As to `CC[C@]1(O)CC[C@H]2[C@@H]3CCC4=CCCC[C@@H]4[C@H]3CC[C@@]21C`, the fluorescence ratio in assay [1] is 1.02 (inactive). Moreover, the inhibition in assay [2] is -2.77% (inactive). Besides, the log fold change Tl+ flux in the assay with F380Y is 0.0652 (inactive); in the assay with F380Y/beta2Delta, -0.0162 (inactive); in the assay with R275C, 0.0162 (inactive); in the assay on R275C/beta1, 0.231 (active); in the assay on R275C/beta2Delta, 0.196 (active).
`C=C1C[C@@H]2[C@H](CC[C@]3(C)C(=O)CC[C@@H]23)[C@@]2(C)C=CC(=O)C=C12`: the fluorescence ratio in assay [1] was 1.07 (inactive). In [2], the inhibition is 2.77% (inactive). The log fold change Tl+ flux was -0.00852 (inactive) in the assay on F380Y; 0.0277 (inactive) in the assay on F380Y/beta2Delta; -0.00349 (inactive) in the assay with R275C; 0.0308 (inactive) in the assay on R275C/beta1; 0.00258 (inactive) in the assay with R275C/beta2Delta.
`CC(C)c1cccc(C(C)C)c1O`: the period change in [4] was 0.005 h (inactive). Further, the survival in assay [5] is 5.17 (inactive). Besides, the inhibition in assay [6] was -1% (inactive); in assay [2] it was -1.36% (inactive). Further, the fluorescence ratio (interference) in assay [7] was 1 (inactive). In addition, in assay [1], the fluorescence ratio is 0.96 (inactive). Moreover, the mean signal in assay [3] is 226 (inactive). Besides, the remaining activity (commonly the signal under treatment as a percentage of the control signal) in [8] was 108% (inactive). In assay [9], the result was inactive. In addition, the log fold change Tl+ flux in the assay on F380Y was -0.0182 (inactive); in the assay with F380Y/beta2Delta, -0.0275 (inactive); in the assay on R275C, -0.0316 (inactive); in the assay on R275C/beta1, -0.0537 (inactive); in the assay on R275C/beta2Delta, -0.0157 (inactive).
As to `COc1cccc([C@@]2(O)CCCC[C@@H]2CN(C)C)c1`, the mean signal in assay [3] is 274 (inactive). Besides, the log fold change Tl+ flux was -0.0178 (inactive) with F380Y; -0.0331 (inactive) in the assay with F380Y/beta2Delta; -0.0685 (inactive) in the assay with R275C; -0.0302 (inactive) in the assay with R275C/beta1; 0.00141 (inactive) in the assay with R275C/beta2Delta.
Regarding `CCCC(C)C1(CC)C(=O)N=C(S)NC1=O` (stereo not given), in [10], the inhibition came to 15.2%. For the same molecule, the rescue above control in assay [11] is -8.64. Further, the glutamate uptake change in assay [12] worked out at 15.5%. The molecule further showed an inclusion score in assay [13] of 2. In assay [14], this molecule yielded an aggregation suppression score of 0.929.
Turning to `COc1ccc(C(=O)N2CCCC2=O)cc1`, the inhibition in assay [10] is 15.7%; in [6] it was -3% (inactive). The molecule further had a rescue above control in [11] of 2.57. Moreover, in [12], the glutamate uptake change worked out at 5.51%. Moreover, the inclusion score in assay [13] stood at 2. In [14], this molecule registered an aggregation suppression score of 1.16. Moreover, in assay [4], the period change was -0.01 h (inactive). In addition, the fluorescence ratio (interference) in [7] is 0.9 (inactive). Moreover, the remaining activity in [8] was 122% (inactive). Also, the molecule was called inactive in assay [9].
`c1ccc2c(c1)OCC(C1=NCCN1)O2` (stereo not given): the period change in assay [4] is 0.1 h (inactive). For the same molecule, the survival in assay [5] was 1.58 (inactive). In [6], the inhibition is -7% (inactive). Moreover, the fluorescence ratio (interference) in assay [7] was 0.9 (inactive). The remaining activity in assay [8] is 109% (inactive). Further, the result in assay [9] was inactive.
With `c1ccc2c(c1)Nc1ccccc1S2`, in assay [1], the fluorescence ratio was 0.96 (inactive). Moreover, the inhibition in assay [2] was 1.53% (inactive). In addition, the mean signal in [3] is 265 (inactive). The log fold change Tl+ flux is -0.0351 (inactive) in the assay with F380Y; 0.033 (inactive) in the assay with F380Y/beta2Delta; -0.041 (inactive) in the assay with R275C; 0.0203 (inactive) with R275C/beta1; -0.0792 (inactive) in the assay on R275C/beta2Delta.
For the molecule `CC1(C)C(C=C(Cl)Cl)C1C(=O)OC(C#N)c1cccc(Oc2ccccc2)c1` (stereo not given), the survival in assay [5] is 64.8 (inactive).
On to `NC(=O)OCCCc1ccccc1`, for which, in assay [1], the fluorescence ratio is 1.07 (inactive). The inhibition in assay [2] is 0.4% (inactive). For the same molecule, the mean signal in assay [3] was 256 (inactive). Further, the log fold change Tl+ flux was 0.0271 (inactive) in the assay with F380Y; 0.0735 (inactive) in the assay with F380Y/beta2Delta; -0.0501 (inactive) with R275C; 0.00561 (inactive) with R275C/beta1; 0.00928 (inactive) in the assay on R275C/beta2Delta.

(Values after PubChem BioAssay.)
